# Assay outcomes as filed in PubChem BioAssay.
# LANA DNA inh: KSHV C-LANA DNA binding inhibition; AID 504423; inhibition, % at 9 µM; 340,000 tested, 0.078% active; MBP-C-LANA/FAM-LBS DNA binding, fluorescence polarization;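 active = highest replicate inhibition at or above 60% at 9 µM, even if other replicates fall short; inactive = all replicates below 60% inhibition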
# cardiac RTF act: increases calcium sensitivity of human cardiac regulated thin filaments; P19429+P45379; IANBD-labeled TnC RTF fluorescence at EC20 calcium; 0% EC20 calcium, 100% full calcium; activation, % at 7.2 µM; 340,000 tested, 0.24% active; AID 493008;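 active = activation above the mean over all tested compounds plus 3 SD, cut at about 30% in these data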;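 note: rise in fluorescence read as greater calcium sensitivity of cardiac thin filaments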
# Keap1-Nrf2 PPI: Keap1-Nrf2 (human) interaction inhibition. Q14145. Keap1 Kelch-Nrf2 peptide fluorescence polarization, 1536-well. inhibition, % at 9.4 µM. 340,000 tested, 0.15% active; in the data active = inhibition above about 12%; inconclusive = no clear call, values can overlap the other calls; inactive = below about 7.3%;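 note: human Keap1 Kelch domain with fluorescein labeled Nrf2 9mer peptide probe; higher means more block of Keap1 binding to Nrf2 peptide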
# Target sequence (Q14145 whole entry, looked up, the tested form may be a part): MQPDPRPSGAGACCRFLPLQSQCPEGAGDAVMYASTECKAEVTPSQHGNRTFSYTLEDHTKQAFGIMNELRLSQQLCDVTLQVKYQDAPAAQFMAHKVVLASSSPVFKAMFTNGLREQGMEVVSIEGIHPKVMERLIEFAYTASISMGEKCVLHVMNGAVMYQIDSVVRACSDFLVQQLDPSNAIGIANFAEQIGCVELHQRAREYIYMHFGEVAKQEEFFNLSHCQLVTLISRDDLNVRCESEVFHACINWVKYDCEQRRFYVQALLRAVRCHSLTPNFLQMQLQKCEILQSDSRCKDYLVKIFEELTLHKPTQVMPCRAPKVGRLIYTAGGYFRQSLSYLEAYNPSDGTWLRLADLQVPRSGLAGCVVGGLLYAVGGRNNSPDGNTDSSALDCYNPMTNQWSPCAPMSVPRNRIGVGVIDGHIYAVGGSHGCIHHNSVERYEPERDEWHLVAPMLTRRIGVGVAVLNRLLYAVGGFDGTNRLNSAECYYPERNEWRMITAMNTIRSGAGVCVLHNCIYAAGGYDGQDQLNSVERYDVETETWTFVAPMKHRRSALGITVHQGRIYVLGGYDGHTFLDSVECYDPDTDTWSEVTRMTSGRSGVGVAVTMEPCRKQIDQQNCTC
# RTF Ca sens inh: cardiac RTF calcium desensitization. IANBD-labeled cardiac RTF, Ca2+ fluorescence. inhibition, % at 7.15 µM. 340,000 tested, 0.12% active;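 active = inhibition above the mean inhibition of all tested compounds plus 3 SD, cut at about 17% in these data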;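 note: assay run at fixed EC70 calcium of 1.6 mM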
# A number is an active result; 0 = inactive; ? = inconclusive. An excerpt weighted towards active compounds, which were near 0.5% of everything screened.
SMILES,LANA DNA inh,cardiac RTF act,Keap1-Nrf2 PPI,RTF Ca sens inh
NS(=O)(=O)c1ccc(N2N=C(c3ccccc3)CC2c2ccccc2)cc1 (stereo unspecified),0,43,0,0
CC(=O)Nc1ccc(S(=O)(=O)NCC(=O)OCC(=O)N2CC(C)OC(C)C2)cc1 (stereo unspecified),0,0,0,0
COc1ccc(-n2nc3c(N4CCC(C(=O)NCc5ccco5)CC4)nnc(C)c3c2C)cc1,0,30,0,0
Cc1ccc(NC(=O)COCC(=O)Nc2ccc(C)cc2)cc1,0,0,0,0
CC(=O)c1ccc(C(=O)Nc2sc3c(c2C(N)=O)CCN(Cc2ccccc2)C3)cc1,0,102,0,0
O=C1NC2=C(C(=O)CCC2)C(c2ccccc2Cl)N1 (stereo unspecified),0,0,0,0
Cc1ccc2cc(C(c3nnnn3C3CCCC3)N(Cc3ccccc3)Cc3ccco3)c(=O)[nH]c2c1 (stereo unspecified),0,0,0,0
CCCC1(C(=O)OCC)NC(c2ccco2)C2C(=O)N(C)C(=O)C21 (stereo unspecified),0,0,0,0
CN(C)c1ccc(N=C/C=C2\N(C)c3ccccc3C2(C)C)cc1,0,0,0,0
Cc1ccc(C(=O)NC(=S)Nn2cnnc2)cc1,0,0,0,0
Nc1c(/C=C2/C=CC(=O)C(O)=C2)c(=O)nc2sc(CC(=O)N3CCCC3)nn12,109,0,0,0
Cc1cccc(C(=O)N(CC(=O)Nc2sc(C)c(C)c2C(N)=O)C2CCCC2)c1,0,0,0,0
Nc1c(/C=C2/C=CC(=O)C(O)=C2)c(=O)nc2sc(CC(=O)N3CCCCC3)nn12,108,0,0,0
COCCNC(=O)CSc1nc2ccc(N3CCOCC3)cc2c(=O)n1Cc1ccc(OC)cc1,0,0,0,0
COc1ccc(OC)c(/C=C2/Sc3ccccc3C2=O)c1,0,37,0,0
CCC1(c2ccccc2)NC(=O)N(CC(=O)NCc2ccccc2OC)C1=O (stereo unspecified),0,0,0,0
CN(C)NC(=O)c1ccc([N+](=O)[O-])s1,0,31,0,0
CS/C(=N\S(=O)(=O)c1cccs1)Nc1ccc(Cl)cc1,0,0,0,0
CCN1C(=O)/C(=C/C=C2/CCCN2C)OC1=S,0,32,0,0
CC(C)(C)NC(=O)CCN(/N=C/c1ccccc1O)C1=NS(=O)(=O)c2ccccc21,0,0,0,0
Oc1[nH]c2ccc(Br)cc2c1N=Nc1ccc(F)cc1,0,467,0,0
Cn1cc(/C=C/c2cc[n+](C)cc2)c2cc(Cl)ccc21,0,206,0,0
CCSc1nnc(NC(NC(C)=O)(C(F)(F)F)C(F)(F)F)s1,0,0,0,0
C=CCOC(=O)c1cc(-c2ccc(/C=C3\C(=O)NC(=O)C(C#N)=C3C)o2)ccc1Cl,81,0,0,0
C/C(=N\NC(=O)C(O)c1ccccc1)c1ccc(Br)s1 (stereo unspecified),0,0,0,0
SMILES,LANA DNA inh,cardiac RTF act,Keap1-Nrf2 PPI,RTF Ca sens inh
COc1cc(CCC(=O)Nc2ccc(Cl)c(C(F)(F)F)c2)cc(OC)c1OC,0,0,0,0
CN(C)c1ccc(N=Cc2nc(-c3ccccc3)oc2O)cc1,0,45,0,0
CC1=C(O)C(=O)C(C2=C(O)C(=O)C(C)=C(O)C2=O)=C(O)C1=O,61,0,0,0
O=C(Nc1ccc(N2CCOCC2)c(Cl)c1)c1ccc(F)cc1,0,0,0,0
CC(=O)Nc1ccc(N=Cc2nc(-c3ccc(C)cc3)oc2O)cc1,0,38,0,0
COc1cccc(/C=N/Nc2nc3ccccc3n3cnnc23)c1,0,0,0,0
O=C(CSc1nc2ccccc2n1CCc1ccccc1)N1CCOCC1,0,0,0,0
CN(C)c1ccc(/C=C(\C#N)C(=O)Nc2nc3c(s2)CCN(Cc2ccccc2)C3)cc1,0,83,0,0
NC(=O)c1c(NC(=O)C2COc3ccccc3O2)sc2c1CCN(Cc1ccccc1)C2 (stereo unspecified),0,38,0,0
Oc1[nH]c2ccccc2c1N=Nc1ccc(F)cc1,0,34,0,0
Nc1c(C(=O)C2CC2)sc2nc(-c3cccs3)cc(C(F)(F)F)c12,0,46,0,0
Cc1ccccc1OCC(=O)OCC(=O)NCc1ccccc1,0,0,0,0
Cc1ccc(CCC(=O)Nc2cc(Cl)ccc2Cl)o1,0,39,0,0
O=C(O)c1ccc(NS(=O)(=O)c2ccc3c(c2)C2C=CCC2C(c2ccccc2F)N3)cc1 (stereo unspecified),108,0,0,0
COc1cccc2c1C(=O)c1c(O)c3c(c(O)c1C2=O)CC(O)(C(=O)CO)CC3OC1CC(N(C)C)C(O)C(C)O1 (stereo unspecified),114,201,?,0
COc1ccc(C)cc1NC(=O)C1CCN(S(=O)(=O)c2ccc3c(c2)NC(=O)CO3)CC1,0,0,0,0
O=C(Nc1nc2c(s1)CN(Cc1ccccc1)CC2)C1CCC1,0,0,0,0
